Assay results published in the supplement of paper PMC6555819.

Experiments:
Assay in all cases: PBM binding z-score (relative to random genomic background probes); higher = stronger binding; sequences stand for … in GC…GCGATTGACAGCGTAGAATGAAGG
[1] = tested on: PPARg:RXRa DBDmut IVT, anti-RXR (DBD mutation: RXRa K156A/R161A, NR concentration 270 nM, RXRa partner concentration 90 nM)
Procedure, shortened: (§1)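 Binding buffer was PBS pH 7.4 with 2% milk, 0.02% Triton X-100, 1 mM DTT, 0.2 mg/mL BSA and 0.4 mg/ml salmon testes DNA. In it, ligand-free nuclear receptor dimers were incubated 1 h on custom Agilent 4×180K protein-binding microarrays carrying double-stranded probes. Antibodies against each partner (one per run) detected binding, and z-scores were calculated against random background probes after regression normalization of scanned fluorescence.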

[2] = tested on: PPARg:RXRa IVT, anti-PPARg (NR concentration 270 nM, RXRa partner concentration 90 nM)
Procedure, shortened: as §1

[3] = tested on: PPARg DBDmut:RXRa IVT, anti-PPARg (DBD mutation: PPARg1 K132A/R137A, NR concentration 270 nM, RXRa partner concentration 90 nM)
Procedure, shortened: as §1

[4] = tested on: PPARg DBDmut IVT, anti-PPARg (DBD mutation: PPARg1 K132A/R137A, NR concentration 270 nM)
Procedure, shortened: as §1

[5] = tested on: PPARg homodimer (NR concentration 180 nM)
Procedure, shortened: as §1

[6] = tested on: PXR:RXRa (NR concentration 270 nM, RXRa partner concentration 90 nM)
Procedure, shortened: as §1

[7] = tested on: PXR homodimer (NR concentration 270 nM)
Procedure, shortened: as §1

[8] = tested on: RARa:RXR (NR concentration 270 nM, RXRa partner concentration 90 nM)
Procedure, shortened: as §1

[9] = tested on: RARa homodimer (NR concentration 270 nM)
Procedure, shortened: as §1

[10] = tested on: RARb:RXRa (NR concentration 270 nM, RXRa partner concentration 90 nM)
Procedure, shortened: as §1

[11] = tested on: RARb homodimer (NR concentration 270 nM)
Procedure, shortened: as §1

[12] = tested on: RARg:RXRa (NR concentration 270 nM, RXRa partner concentration 90 nM)
Procedure, shortened: as §1

[13] = tested on: RARg homodimer (NR concentration 270 nM)
Procedure, shortened: as §1

[14] = tested on: RXRa DBDmut IVT, anti-RXR (DBD mutation: RXRa K156A/R161A, NR concentration 90 nM)
Procedure, shortened: as §1

[15] = tested on: RXRa homodimer (NR concentration 180 nM)
Procedure, shortened: as §1

[16] = tested on: THRa:RXRa (NR concentration 90 nM, RXRa partner concentration 90 nM)
Procedure, shortened: as §1

[17] = tested on: THRa homodimer (NR concentration 90 nM)
Procedure, shortened: as §1

[18] = tested on: VDR homodimer (NR concentration 270 nM)
Procedure, shortened: as §1

Sequence | PBM binding z-score [1] | PBM binding z-score [2] | PBM binding z-score [3] | PBM binding z-score [4] | PBM binding z-score [5] | PBM binding z-score [6] | PBM binding z-score [7] | PBM binding z-score [8] | PBM binding z-score [9] | PBM binding z-score [10] | PBM binding z-score [11] | PBM binding z-score [12] | PBM binding z-score [13] | PBM binding z-score [14] | PBM binding z-score [15] | PBM binding z-score [16] | PBM binding z-score [17] | PBM binding z-score [18]
ATCGAAAGGTCGTGAGGTGGGTATACAGAAAGGC | -0.234 | 1.94 | 0.885 | 1.49 | 3.69 | 3.36 | 0.721 | 4.17 | 1.39 | 4.05 | 2.93 | 4.59 | 3.86 | 1.52 | 5.16 | 2.6 | 0.377 | 1.38
CTCGAAAGGTCGTGCTAAGGTGAGTATACCAAAC | 0.626 | 2.19 | 0.542 | 0.415 | 2.51 | 3.71 | 0.449 | 5.09 | 0.258 | 4.05 | 3.37 | 6.03 | 4.31 | 2.01 | 5.25 | 4.61 | 1.79 | 1.29
CCTTACGGGTCAAGGTTATAGAACGGGTGGTACG | 1.6 | 3.22 | -0.135 | -0.211 | 1.83 | 3.27 | 0.223 | 4.16 | 1 | 4.13 | 3.67 | 4.92 | 4.97 | 0.482 | 5.58 | 3.02 | 0.782 | 1.14
CAAACTGGGTCAAAGGTCAAAGTCGAGCCAACCA | 8.32 | 8.37 | 2.08 | 2.33 | 4.84 | 6.91 | 2 | 8.83 | 2.4 | 5.44 | 5.2 | 8.56 | 7.31 | 2.55 | 10.1 | 4.51 | 1.31 | 3.12
TGAATGAGGTTGTAAGATCAGGGAACGTTGCAAA | -0.831 | -0.0172 | 0.744 | -0.354 | -0.324 | -0.125 | -0.318 | 0.203 | -0.183 | 0.0234 | -0.435 | -0.0347 | 0.0621 | -0.583 | 0.396 | 0.192 | -0.364 | -0.21
GCTTGTAGATCAAGGTTAACAAAGACTAAGCTAA | 1.56 | 1.61 | -0.0951 | 0.163 | 0.0842 | 0.565 | 0.265 | 1.07 | -0.205 | 1.04 | 0.609 | 0.795 | 0.37 | 0.051 | 1.05 | 1.49 | -0.000318 | -0.118
CCTTCTGGGCCAAAGGTCATTGATTCCAATGCTC | 5.17 | 6.5 | 0.508 | 0.533 | 2.95 | 5.52 | 1.51 | 6.29 | 0.576 | 4.44 | 4.44 | 5.8 | 4.73 | 1.41 | 6.15 | 3.44 | 0.658 | 2.23
TCATCTAGGTAAAAGGTGAAAGTCGGTGTGGTAA | 5.49 | 5.73 | 2.1 | 1.06 | 2.69 | 1.53 | 0.241 | 2.8 | 1.26 | 2.15 | 2.04 | 1.82 | 0.925 | 1.24 | 2.84 | 1.99 | 0.446 | 0.293
ATCTCTGGGTAACAAGTTCAGTGAAAGAGAGGAC | 2.93 | 2.94 | 0.76 | 0.979 | 1.27 | 1.87 | 1.92 | 0.922 | 1.24 | 1.75 | 1.8 | 1.39 | 1.59 | 0.883 | 0.958 | 1.21 | 1.06 | 2.71
TCAGACAGGTGAAGGGAACTCAGGTACGCAGTCG | 2.87 | 0.387 | -0.0761 | -0.559 | 0.811 | 0.733 | 0.499 | 0.697 | 0.593 | 1.04 | 0.93 | 0.546 | 0.498 | 1.36 | 0.877 | 0.891 | 0.717 | 0.463
AGGATGAGGTTATTAAGATCAGGGAATTGCGGTC | 0.511 | 0.741 | 0.904 | 0.665 | 1.83 | 1.69 | 1.82 | 1.53 | 0.954 | 1.72 | 1.49 | 1.41 | 1.1 | 1.78 | 1.9 | 2.24 | 1.47 | 1.97
ATCCCTAGGTAACCAAGTTCAGTGAATGCCGAAC | -0.197 | 0.606 | -0.0937 | 0.0123 | 0.495 | 2.03 | 1.88 | 0.847 | 0.816 | 1.25 | 1.97 | 0.484 | 0.374 | 0.841 | 0.841 | 1.79 | 1.02 | 2.77
AGAACCAGGGCAATGAGTTGATAGCACGGGTGGC | 2.95 | 2.68 | 0.333 | -0.225 | -0.0189 | 0.171 | 0.97 | -0.324 | -0.0861 | 0.985 | 0.48 | 0.321 | 0.673 | 0.0529 | 0.352 | 0.225 | -0.251 | 0.986
CCAGACAGGCGAGAAGGTAACTCAGCCTCGATTA | -0.678 | -0.816 | -0.981 | -2.1 | -0.649 | -1.02 | -0.455 | -0.88 | -0.498 | -0.619 | -0.738 | -0.546 | -0.427 | -0.382 | -0.473 | -0.499 | -0.402 | -0.366
